Assay outcomes deposited in PubChem by National Center for Advancing Translational Sciences (NCATS).
Compounds with a hit are over-represented: about 21% of the library has one in this group of screens.
Pf growth 96h – inhibits malaria parasite growth, 96 h. P. falciparum luciferase reporter growth, 96 h. hit rate 6.9% among 320,000. Potency, µM (series often up to 28.7 µM), for inactives: at the top dose activity change, negative = inhibition, usual class: inhibitors. AID 504834; further: potency means the concentration at half of the fitted maximal effect; on the % scale 0 is the no-effect control and ±100 the full control effect
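Luminescence readout: decreased luciferase signal marks inhibited growth of reporter-expressing P. falciparum in infected red cells (2% hematocrit, 0.05% parasitemia final), exposed to compound two generations (96 h, 37 C, 5% CO2).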
HCV inh – blocks hepatitis C virus. Huh7.5.1 HCVcc-Cre infection, luciferase reporter, 44 h. Potency, µM (highest dose often 41.8 µM), inactives show top-dose activity change, negative = inhibition, most hits filed as inhibitors. hit rate 3.4% among 340,000; further: potency means the concentration at half of the fitted maximal effect; on the % scale 0 is the no-effect control and ±100 the full control effect
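Cells seeded at 1,000/well and cultured 4 h, then compounds added followed by HCVcc-Cre virus (~0.5 moi). After 44 h further culture, luciferase substrate was added, plates held 15 min at room temperature, and luminescence read for 15 sec.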
Pf growth 48h – inhibits P. falciparum growth in the first generation, 48 h; P. falciparum luciferase growth in erythrocytes, 48 h; Potency, µM (top dose mostly 28.7 µM), inactives show at the highest dose activity change, negative = inhibition, usual class: inhibitors; hit rate 5.9% among 310,000; further: potency means the concentration at half of the fitted maximal effect; on the % scale 0 is the no-effect control and ±100 the full control effect
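Luciferase-expressing P. falciparum in infected erythrocytes (2% hematocrit, 0.1% parasitemia final) in RPMI 1640/0.5% Albumax were exposed to compound for 48 hours at 37 C, 5% CO2; growth read as luminescence.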
Shiga toxin inh – Shiga toxin inhibition; hit rate 9.2% among 290,000; inhibition, % at 38.7 µM; AID 2315; Vero cells, Shiga toxin protein synthesis inhibition reporter; in the data active means inhibition mostly above about 28%, no sharp cut-off; inactive means mostly below about 43%; further: 0% is about no effect
CHX counter – counter-screen hit for Shiga toxin inhibitors, cycloheximide; hit rate 12% among 300,000; max response, %; AID 2314; cell reporter, cycloheximide protein synthesis inhibition counterscreen; in the data active means max response mostly above about 13%, no sharp cut-off; inactive means mostly below about 14%; further: read at 38.3 µM for the half of the compounds with a filed dose; 0% is about no effect
HCMV inh – inhibitors of human cytomegalovirus; HFF cells, HCMV-luciferase reporter, 72 h; active compounds read low; activity change, negative = inhibition, % at 57.5 µM; hit rate 4.5% among 410,000; AID 1259415; in the data active means activity change below about -60%; inconclusive means no clear call, values can overlap the other calls; inactive means above about -39%; further: on the % scale 0 is the no-effect control and ±100 the full control effect
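Two compound doses tested in HFFs infected with HCMV-luciferase, MOI 1 PFU/cell, 72 h at 37C. Lysate luminescence read with OneGlo; data normalized against buffer-only and 10uM Salinomycin inhibitor controls.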
Numbers without * were called inactive; ? = inconclusive; nt = not tested or not shown; + = active, no number; ! = not active in a repeat; [ ] = dose if it differs, or a comment. Unless noted, the call rests on the fitted dose curve; in most records, active means well fitted inhibition curve with a large enough effect; inconclusive means small, poorly fitted or top-dose-only effect, or another doubt; inactive means no such curve, though single readings can be large or run the other way.

SMILES | Pf growth 96h | HCV inh | Pf growth 48h | Shiga toxin inh | CHX counter | HCMV inh
O=C1c2ccccc2NC(c2ccc(-c3ccccc3F)o2)N1O (stereo not given) | 3.8% | nt | 57.5% | nt | nt | -26.5
COc1cc(NC(=O)CSc2ccc(-c3ccco3)nn2)cc(OC)c1 | 10.4µM* | ? | -5.4% | -15.2 | -0.6 | -4.6
COC(=O)c1ccccc1NC(=O)Cn1c(=O)n(CCC(=O)NCc2ccc3c(c2)OCO3)c(=O)c2ccccc21 | nt | nt | nt | nt | nt | 26.5
Cc1cc(C)n(/C(=C\N(C)C)C(=O)c2ccc(Cl)cc2)n1 | 15.7% | 12.6% | ? | -8.8 | -2.1 | -60.9*
CC(C)(C)c1ccc(OC(=O)c2ccccc2)cc1 | 19.5% | 7.8% | 62.0% | 17.6 | -2.0 | 1.8
CCOC(=O)c1c(C)[nH]c(CCC(=O)NC(C)c2ccccc2)c1C (stereo not given) | nt | nt | nt | nt | nt | 14.4
Cc1ccc(S(=O)(=O)N2CCC(=O)N(C(COCc3ccc(C(F)(F)F)cc3)C(C)C)CC2)cc1 (stereo not given) | 10.4µM* | 0.3%[8.37 µM] | ? | -7.2 | -3.4 | nt
O=C(CSc1nc2c(sc3ccccc32)c(=O)n1Cc1ccco1)NCC1CCCO1 (stereo not given) | 9.28µM* | -2.6% | 8.28µM* | 2.6 | 0.3 | -11.1
O=C(Nc1ccccc1N1CCN(C(=O)c2ccccc2)CC1)c1ccc(Br)o1 | 9.28µM* | ? | 0.0% | -19.3 | -2.7 | -5.4
CC(=O)CCc1oc2c([N+](=O)[O-])cccc2c1-c1ccc(C)o1 | 30.6% | 12.6µM* | -7.7% | -27.1 | 0.3 | 30.8
CSc1ccccc1C(=O)C1CCCN(C(=O)c2csnn2)C1 (stereo not given) | 9.6% | 1.6% | 22.4% | 89.8* | 30.7* | 5.7
COc1ccc(NCc2cc3ccc(OC)cc3n(CC(=O)Nc3cccc(OC)c3)c2=O)cc1 | nt | nt | nt | nt | nt | 1.7
O=S(=O)(Nc1cccc2cccnc12)c1ccccc1O | nt | nt | nt | 10.8 | 4.6 | nt
CC1(C)Cc2c(c(N3CCOCC3)nc3sc(-c4ccc(C(=O)O)o4)c(N)c23)CO1 | 99.8% | -28.2% | 11.7µM* | 8.7 | -0.8 | -18.9
Cc1cc(C)nc(NC(=NCCc2c[nH]c3ccccc23)NC(=O)C(C)(C)C)n1 | 4.65µM* | -27.8% | 10.4µM* | -8.9 | -0.6 | -19.4
CCCc1[nH]c(=O)c(C#N)c2c1COC(C)(C)C2 | 1.65µM* | 13.7% | nt | -11.8 | -4.4 | 33.3
O=C(NCc1cccnc1)c1nn(-c2ccccc2F)nc1CO | nt | nt | nt | nt | nt | 8.5
COc1cc(C)ccc1OCC(=O)OCC(=O)c1[nH]c(C)c(C(C)=O)c1C | nt | -4.6% | nt | nt | nt | -5.2
Cc1ccc(-n2c3nc(=O)n(C)c(=O)c-3cc3c(Cl)cccc32)c(C)c1 | nt | nt | nt | nt | nt | 1.2
O=[N+]([O-])c1ccc(O)c(CSc2nnnn2-c2ccccc2)c1 | ? | 5.6% | -13.7% | -7.2 | -1.9 | 17.0
COc1ccc(COC(=O)c2c(C)nn(-c3ccccc3)c2Cl)cc1 | 1.3% | ? | -0.1% | 39.5* | 22.3* | -16.1
Cn1c(/C=C/c2ccccc2)nc2ccccc21 | 48.2% | ? | 82.3% | -13.1 | 11.1 | ?
NC(=O)c1nsc(C(=O)N(c2cccc(F)c2)C(C(=O)NCC2CCCO2)c2c[nH]c3ccccc23)c1N (stereo not given) | -15.5% | -24.6% | ? | 35.9 | 0.6 | 41.2
CCn1c(O)c(/C(C)=N/N2CCCCC2c2cccnc2)c(=O)[nH]c1=S (stereo not given) | 13.1µM* | 17.9% | ? | -12.8 | -5.0 | 5.0
C/C(=N\OC(=O)Nc1ccc(Cl)cc1)c1ncc(C(F)(F)F)cc1N1CCOCC1 | nt | -3.6% | -19.8% | 42.5 | 12.3 | 34.6
SMILES | Pf growth 96h | HCV inh | Pf growth 48h | Shiga toxin inh | CHX counter | HCMV inh
Cc1c(Cl)cccc1NC(=S)N=Nc1c(O)n(CN2CCOCC2)c2ccccc12 | 413.7% | ? | 3.7µM* | -6.2 | -3.6 | nt
CCCCc1c(-c2ccccc2)ncn1CCc1ccccc1OC | nt | nt | nt | nt | nt | -75.2*
COc1ccccc1NS(=O)(=O)c1cc(NC(=O)c2ccco2)ccc1N1CCOCC1 | 10.4µM* | -27.6% | ? | -4.2 | 9.1 | 37.5
O=C(NCc1cccs1)c1nn(-c2ccccc2Cl)nc1CO | nt | nt | nt | nt | nt | -23.1
CCn1c(CNC(=O)c2ccco2)nnc1SCC(=O)Nc1ccccc1Cl | -12.3% | -9.7% | 13.1% | -5.2 | -2.7 | -19.6
COc1cccc(Nc2ccc(N3CCCCC3)cc2)c1OC | 2.33µM* | nt | 4.65µM* | nt | nt | -99.3*
CC(CN1CCCC1)OC(=O)c1ccc(Cl)cc1 (stereo not given) | 5.0% | -8.5% | 3.8% | -5.2 | 12.5 | 2.7
CCC[C@H]1[C@@H](NC(=O)NCc2ccco2)CC[C@@]23CCCN2C(=O)CCC[C@@H]13 | nt | nt | nt | nt | nt | -21.9
O=C(COc1ccc(Cl)cc1)Nc1ccc(C(=O)NCc2cccnc2)cc1 | -11.4% | 12.6µM* | -13.0% | -6.7 | -2.4 | nt
O=C(CCN1N=C(c2ccccc2)CCC1=O)NCC1CCCO1 (stereo not given) | 3.7µM* | -5.9% | 12.9% | -6.6 | -2.9 | ?
C/C(=N\NC(=O)c1nnn(-c2nonc2N)c1CSc1ccccc1)c1ccc2c(c1)OCO2 | 6.2% | 22.7% | 3.3% | 1.0 | -4.5 | -21.8
Cc1cccc(NC(=O)CSc2cn(CC(=O)N3CCOCC3)c3ccccc23)c1C | nt | nt | nt | nt | nt | -37.0
COc1cc(CNCCc2ccccc2F)ccc1OCC(=O)N1CCCCC1 | 13.1µM* | -2.6% | -27.2% | 1.3 | -3.5 | -7.5
Cc1ccc(Nc2c(-c3ccccn3)nc3cccc(C)n23)cc1 | ? | 6.31µM* | ? | 1.1 | -4.7 | 0.0
CCn1cc(C(=O)O)c(=O)c2cc(F)c(N3CCN[C@@H](C)C3)c(F)c21 | ? | nt | -23.1% | nt | nt | nt
O=C(NCc1ccco1)Nc1cccc([N+](=O)[O-])c1 | 45.9% | -7.8% | 44.2% | 16.0 | 12.6 | ?
Cc1ccc(S(=O)(=O)N2CCN(C(=O)COC(=O)COc3cccc4c3OC(C)(C)C4)CC2)cc1 | 2.1% | 26.6% | 1.1% | nt | nt | -15.1
COc1cccc(C(=O)NCCC2=CCCCC2)c1 | 274.6% | -3.9% | nt | 74.2* | 30.2* | 24.6
Cc1cc(C(=O)NCc2cccc(Br)c2)c2c(C)nn(-c3ccccc3)c2n1 | nt | nt | nt | nt | nt | 14.9
CC(=O)Nc1ccc(C(=O)N/N=C/c2cc(Br)cc(Br)c2O)cc1 | 2.94µM* | -7.6% | -36.0%[5.75 µM] | 6.2 | -1.3 | -7.8
